EWS-Fli inh: EWS/Fli-driven NR0B1 reporter inhibitors, primary screen, A673 cells, NR0B1 luciferase, luminescence, MLPCN library | viability-normalised | inhibition, % at 12.6 µM | actives 0.67% (n = 350,000) | AID 651661, 2012;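 active means mean inhibition of at least 50% after viability correction, with every replicate also passing that limit; inconclusive means mean reaches 50% but only one of two replicates passes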;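 further: firefly luciferase signal divided by Alamar Blue viability fluorescence both relative to DMSO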
LMP1 NFkB inh: EBV LMP1-driven NF-kappaB luciferase reporter inhibitors, primary screen, cell-based, luminescence, single point; LMP1-induced NF-kappaB luciferase reporter cells; inhibition, % at 12.5 µM; actives 0.69% (n = 350,000); AID 504558, 2011; in the data active means inhibition above about 41%; inconclusive means no clear call, values can overlap the other calls;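 further: 0% = neutral control wells and 100% = reference inhibitor control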
LGR2 antag: inhibitors of bursicon-induced LGR2 CRE-luciferase signal, primary screen, cell-based, HEK293, CRE-luciferase reporter, bursicon stimulation; bursicon-stimulated, 4 h; inhibition, % at 9.99 µM; actives 0.35% (n = 380,000); AID 720647, 2013;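 active means drop in luminescence signal, shown as inhibition above about 50% in the replicate tests, limit read from the data, passing the limit was not always enough; inconclusive means probably only some replicates passing the limit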;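 further: agonist challenge used bursicon conditioned medium at about half maximal strength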
TWEAK-Fn14 inh: inhibitors of TWEAK-Fn14 signaling, primary screen, luciferase reporter cells, uHTS; inhibition, % at 10 µM; AID 1159606, 2016; TWEAK-stimulated Fn14 reporter cells, luciferase luminescence, 8 h; actives 2% (n = 360,000); in the data active means inhibition above about 50%
TROY signal inh: inhibitors of TROY-driven NF-kB signaling, primary screen, Q293 LMP1-TROYcd cells, NF-kB luciferase, uHTS; Q293 LMP1-TROYcd NF-kB luciferase reporter, 4 h; inhibition, % at 10 µM; actives 0.98% (n = 360,000);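 active means compounds whose plate-normalised and pattern-corrected inhibition of the luciferase reporter signal at the single screening dose is 50% or more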
Numbers without * were called inactive; u = inconclusive; x = not tested or not shown; ! = not active in a repeat. The list is not random: actives were taken first. Their share in the collection is about 2.5%.

SMILES | EWS-Fli inh | LMP1 NFkB inh | LGR2 antag | TWEAK-Fn14 inh | TROY signal inh
COc1ccc(CNC(=O)c2sc(=O)n(Cc3ccc(-c4ccccc4)cc3)c2C)cc1OC | 15.9 | x | 9.8 | 60.6* | 41.0
CC(C)(C)c1ccc(-c2nc(-c3ccncc3)no2)cc1 | 11.8 | -9.8 | u | 78.8* | 72.4*
COc1cc(/C=N/Nc2nc(-c3ccc(S(=O)(=O)N(C)C)cc3)cs2)ccc1O | 10.3 | 5.2 | -7.9 | 81.3* | 11.7
N=C(N)c1ccccc1 | -5.0 | 81.5*! | -11.3 | 3.9 | -2.0
O=C(NN1C(=O)C2C3C=CC(C4CC34)C2C1=O)c1cccc(Cl)c1 (stereo not given) | x | 71.3* | 2.1 | -0.6 | -41.5
CC(C)NC(=O)Nc1cccc2c1O[C@@H](CN(C)Cc1ccc(-c3ccccc3)cc1)[C@@H](C)CN([C@@H](C)CO)C2=O | -3.8 | x | 2.3 | x | x
COCCNC(=O)C[C@H]1C[C@@H]2c3cc(NS(=O)(=O)c4ccc(F)cc4)ccc3O[C@@H]2[C@@H](CO)O1 | -10.4 | x | -4.9 | x | x
CCOc1cc(CNc2ccc3c(c2)OCCO3)cc(Br)c1OCC | x | 28.1 | x | 80.7* | 77.3*
COc1ccc(S(=O)(=O)N[C@H]2CC[C@H](CC(=O)NCCc3ccccc3)O[C@H]2CO)cc1 | -4.4 | x | 11.0 | x | x
O=S(=O)(c1ccc(-c2csc(Nc3ccc(Br)cc3)n2)cc1)N1CCCC1 | x | 8.1 | 2.1 | 60.9* | 36.3
O=C(NCC[C@@H]1CC[C@H](NS(=O)(=O)c2ccc(Cl)cc2)[C@H](CO)O1)Nc1ccc(F)cc1 | -9.9 | x | -2.0 | x | x
C[C@@H]1CN([C@@H](C)CO)C(=O)c2cc(C#CC3CC3)cnc2O[C@@H]1CN(C)C(=O)c1ccccc1 | -1.1 | x | -17.1 | x | x
C/C=C/c1cnc2c(c1)C(=O)N([C@H](C)CO)C[C@H](C)[C@H](CN(C)C(=O)Nc1c(C)noc1C)O2 | 2.3 | x | 20.6 | x | x
CCN(C[C@H]1[C@H](c2ccccc2)[C@@H](CO)N1S(C)(=O)=O)C(=O)C1CCC1 | -2.9 | x | 4.7 | x | x
CC1(C)CC(=O)c2c(-c3cccs3)n[nH]c2C1 | x | 17.6 | x | 54.9* | 33.6
COc1cccc(CNc2ncnc3cc(Cl)ccc23)c1 | 18.5 | 9.5 | 7.2 | 19.6 | 14.6
CN1C(=O)C(=O)/C(=C(/O)c2ccccc2)C1c1ccc(Br)cc1 (stereo not given) | 2.5 | 6.2 | -31.0 | 8.1 | 5.5
O=C(C[C@H]1C[C@H]2c3cc(NC(=O)Nc4ccccc4)ccc3O[C@H]2[C@@H](CO)O1)NCc1ccccc1 | -14.6 | x | 18.4 | x | x
Cc1cccc(-c2noc(-c3ccc4c(c3)OCO4)n2)c1 | 31.9 | -38.6 | 66.3* | 56.7* | 42.1
Cc1ccc(-c2csc(NC(=O)CSc3nc4ccccc4[nH]3)n2)cc1 | x | 14.9 | -10.6 | 71.9* | 56.6*
C[C@@H]1CN([C@H](C)CO)C(=O)Cc2cc(NS(=O)(=O)c3ccccc3)ccc2O[C@H]1CN(C)S(=O)(=O)c1cn(C)cn1 | -4.5 | x | -2.0 | x | x
Cc1cc(C)nc(NC(=O)c2ccc(C)c([N+](=O)[O-])c2)n1 | x | -201.7 | -0.1 | -13.6 | -8.1
Cc1ccc(S(=O)(=O)n2cc(-c3ccccc3)c3ccccc32)cc1 | 59.6* | 18.2 | -21.9 | 14.1 | 14.5
C[C@H]1CN([C@@H](C)CO)C(=O)Cc2cc(NS(=O)(=O)c3cccs3)ccc2O[C@@H]1CN(C)Cc1ccc2c(c1)OCO2 | -5.8 | x | 5.9 | x | x
Cc1c(S(=O)(=O)N2CCN(C(=O)c3ccco3)CC2)c(=O)n(C)c(=O)n1C | -0.4 | 0.6 | 0.4 | 6.2 | -13.8
SMILES | EWS-Fli inh | LMP1 NFkB inh | LGR2 antag | TWEAK-Fn14 inh | TROY signal inh
COc1ccc(-c2cc3nc(NCc4ccc(NC(C)=O)cc4)n(C)c(=O)c3s2)cc1OC | 10.0 | x | -8.3 | -38.2 | 18.9
Cc1ccc(N(Cc2cc3ccccc3[nH]c2=O)C(=O)c2ccco2)c(C)c1 | x | 40.0* | x | -0.2 | 23.6
CN(CC1CCCO1)S(=O)(=O)c1ccc(C(=O)Nc2ccc3c(c2)OCO3)cc1 (stereo not given) | 4.6 | 4.1 | -5.7 | -13.3 | 3.8
Nc1ccc(-c2nc3ccc(C(=O)O)cc3s2)cc1 | 84.5* | 78.1* | 101.9* | 96.7* | 20.6
COc1ccc(C(=O)NCCC2=CCCCC2)cc1OC | x | -9.0 | x | -6.2 | -42.8
O=C(CCl)N(Cc1cc(=O)[nH]c2ccccc12)c1ccccc1 | 15.4 | 19.9 | 33.8 | 81.5* | 8.5
C[C@@H]1CN([C@@H](C)CO)S(=O)(=O)c2ccc(C#CC3(O)CCCC3)cc2O[C@H]1CN(C)C(=O)c1ccccc1 | 2.4 | x | 0.9 | x | x
Cn1c(N=Nc2ccc(N3CCOCC3)cc2)[n+](C)c2ccccc21 | -25.6 | -7.8 | -35.0 | 45.5 | 69.8*
CN(C)S(=O)(=O)Oc1cccc(C(=O)Nc2cccc(Cl)c2)c1 | x | -22.3 | x | 15.4 | -8.2
CC(C)c1ccc(CC(=O)N2CCC2(C)C(=O)Nc2ccc3c(c2)OCO3)cc1 (stereo not given) | -5.5 | x | -8.2 | -10.7 | 3.7
Oc1ccc(-c2cnns2)c(O)c1 | 21.9 | -2.8 | 25.6 | 63.0* | -22.9
O=C(Nc1nnc(-c2cccs2)o1)c1cccc(C(F)(F)F)c1 | 29.0 | u | 17.0 | 101.2* | 8.7
Cc1cc(C)c2nc(C)cc(N/N=C/c3ccc(O)cc3)c2c1 | 67.0* | -20.0 | -3.5 | -352.4 | -52.7
C[C@@H](NC(=O)[C@H]1[C@H](CO)[C@H]2Cn3c(ccc(C4=CCCCC4)c3=O)[C@@H]1N2)c1ccccc1 | 1.4 | x | 4.9 | x | x
O=C(c1cc(C(=O)NCCc2ccccc2)c(=O)n(CCc2ccccc2)c1)c1cc(Cl)ccc1O | x | 4.5 | 12.5 | 66.2* | 14.0
C[C@@H]1CCCCO[C@@H](CN(C)C(=O)Cc2ccccc2)[C@H](C)CN([C@@H](C)CO)C(=O)c2cc(NC(=O)Nc3cccc4ccccc34)ccc2O1 | 3.5 | x | 20.2 | x | x
O=C(/C=C/c1ccc2c(c1)OCO2)Nc1nc(-c2ccccc2)cs1 | x | 7.5 | x | 87.7* | 61.5*
Cc1cc2ncc(-c3cccs3)nc2cc1C | 29.0 | -25.0 | 71.2* | 71.3* | 12.4
Cc1ccccc1NC(=S)N=Nc1c(O)n(C)c2ccc(S(=O)(=O)N3CCOCC3)cc12 | x | 22.6 | 4.1 | 15.0 | -15.2
CCN(CC)C(=O)C1c2ccccc2Oc2ccccc21 | 5.8 | -1.5 | -6.8 | 60.7* | -14.3
c1coc(CN(Cc2cccs2)Cc2nnnn2C2CCCCC2)c1 | x | -9.3 | x | 51.1* | 10.4
CC=Cc1ccc2n(c1=O)C[C@H]1[C@H](CO)[C@@H](C(=O)NC3CCCC3)N(CCC)[C@@H]21 (mixture of isomers) | -10.2 | x | -0.1 | x | x
